Publication PMC5540273 (PLoS ONE, 2017)

Assays:
Settings in all cases: concentration: 1 μM, replicates: in singlicate; n = 1
[1] = tested on: RIPK5
[2] = tested on: ROCK1
[3] = tested on: ROCK2
[4] = tested on: ROS1
[5] = tested on: RPS6KA4(Kin.Dom.1-N-terminal)
[6] = tested on: RPS6KA4(Kin.Dom.2-C-terminal)
[7] = tested on: RPS6KA5(Kin.Dom.1-N-terminal)
[8] = tested on: RPS6KA5(Kin.Dom.2-C-terminal)
[9] = tested on: T1, RSK1(Kin.Dom.1-N-terminal)
T1 construct: gene RPS6KA1

[10] = tested on: T2, RSK1(Kin.Dom.2-C-terminal)
T2 construct: gene RPS6KA1

[11] = tested on: T3, RSK2(Kin.Dom.1-N-terminal)
T3 construct: gene RPS6KA3

[12] = tested on: T4, RSK2(Kin.Dom.2-C-terminal)
T4 construct: gene RPS6KA3

[13] = tested on: T5, RSK3(Kin.Dom.1-N-terminal)
T5 construct: gene RPS6KA2

[14] = tested on: T6, RSK3(Kin.Dom.2-C-terminal)
T6 construct: gene RPS6KA2

[15] = tested on: T7, RSK4(Kin.Dom.1-N-terminal)
T7 construct: gene RPS6KA6

[16] = tested on: T8, RSK4(Kin.Dom.2-C-terminal)
T8 construct: gene RPS6KA6

[17] = tested on: S6K1
[18] = tested on: SBK1
[19] = tested on: SGK2
[20] = tested on: SGK3
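Note: KINOMEscan kinase panel screen.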

Row | Compound | %Inh [1] [%] | %Inh [2] [%] | %Inh [3] [%] | %Inh [4] [%] | %Inh [5] [%] | %Inh [6] [%] | %Inh [7] [%] | %Inh [8] [%] | %Inh [9] [%] | %Inh [10] [%] | %Inh [11] [%] | %Inh [12] [%] | %Inh [13] [%] | %Inh [14] [%] | %Inh [15] [%] | %Inh [16] [%] | %Inh [17] [%] | %Inh [18] [%] | %Inh [19] [%] | %Inh [20] [%]
1 | Cc1ccc(C(=O)NCC(N)=O)cc1-n1c(C)cc(OCc2ccc(F)cc2F)c(Br)c1=O | 0 | 0 | 0 | 20 | 0 | 0 | 20 | 15 | 3 | 0 | 0 | 0 | 22 | 9 | 0 | 29 | 3 | 0 | 0 | 0
2 | Cc1cccc(-c2nc(Nc3ccc4ncsc4c3)c3ccccc3n2)n1 [GW867588] | 24 | 45 | 13 | 17 | 30 | 0 | 0 | 8 | 0 | 16 | 8 | 0 | 0 | 9 | 6 | 8 | 0 | 19 | 0 | 0
3 | O=C(NCCNc1ccnc(Nc2ccc(F)cc2)n1)Nc1ccccc1F [GSK1379880] | 0 | 40 | 9 | 0 | 4 | 0 | 0 | 15 | 1 | 0 | 0 | 0 | 0 | 0 | 0 | 2 | 9 | 41 | 0 | 0
4 | O=C1NC(=O)C(N2CCc3ccccc32)=C1c1cccc(Cl)c1 [SB-408010] | 9 | 0 | 0 | 0 | 4 | 0 | 9 | 0 | 0 | 11 | 0 | 0 | 10 | 21 | 35 | 11 | 0 | 5 | 0 | 0
5 | Cl.Nc1ncnc2occ(-c3ccc(NC(=O)Nc4cc(C(F)(F)F)ccc4F)cc3)c12 [SB-707548] | 28 | 38 | 74 | 50 | 48 | 0 | 63 | 16 | 18 | 30 | 25 | 27 | 67 | 77 | 0 | 39 | 81 | 2 | 9 | 19
6 | c1ccc(-c2cc(-c3c[nH]nc3-c3ccccn3)ccn2)cc1 [GW576604] | 0 | 10 | 30 | 21 | 0 | 0 | 0 | 3 | 0 | 1 | 0 | 0 | 0 | 4 | 0 | 8 | 0 | 0 | 0 | 0
7 | O=C(Nc1n[nH]c2cc(-c3cccc(F)c3)ccc12)C1CC1 [SB-735464] | 23 | 18 | 4 | 16 | 0 | 9 | 0 | 24 | 1 | 26 | 0 | 15 | 2 | 0 | 9 | 17 | 49 | 21 | 0 | 13
8 | Cn1cc(-c2ccc3c(c2)CCN3C(=O)Cc2ccccc2Cl)c2c(N)ncnc21 [GSK2608885] | 13 | 1 | 0 | 86 | 36 | 0 | 32 | 3 | 99.2 | 30 | 0 | 23 | 87 | 12 | 0 | 18 | 14 | 25 | 0 | 3
9 | O=C(NCCCN1CCOCC1)c1cccc(Nc2nccc(Nc3ccc(Oc4ccccc4)cc3)n2)c1 [GW663929] | 7 | 0 | 27 | 25 | 0 | 0 | 0 | 32 | 18 | 20 | 0 | 11 | 7 | 10 | 0 | 20 | 0 | 1 | 12 | 19
10 | Fc1ccc(-c2ncn(CCCN3CCOCC3)c2-c2cccnc2)cc1 [SB-211743] | 9 | 0 | 6 | 27 | 31 | 0 | 0 | 5 | 2 | 9 | 34 | 0 | 0 | 27 | 20 | 0 | 0 | 1 | 0 | 0
11 | O=C(NOCC1CC1)c1ccc(F)c(F)c1Nc1ccc(I)cc1Cl | 0 | 0 | 0 | 0 | 0 | 0 | 0 | 0 | 0 | 6 | 0 | 0 | 0 | 0 | 0 | 0 | 0 | 0 | 0 | 0
12 | O=C1Cc2cc(Nc3nc(NCc4cccc(S(=O)(=O)C(F)(F)F)c4)ncc3C(F)(F)F)ccc2N1 | 4 | 6 | 13 | 3 | 11 | 24 | 0 | 0 | 41 | 0 | 37 | 15 | 8 | 0 | 35 | 0 | 0 | 0 | 2 | 33
13 | Cc1nnc(-c2ccc3ncc(-c4ccc(S(C)=O)cc4)n3c2)o1 (stereo not drawn) | 21 | 28 | 9 | 0 | 0 | 9 | 0 | 2 | 0 | 27 | 7 | 4 | 0 | 31 | 0 | 19 | 0 | 0 | 13 | 0
14 | Cc1cccc(-c2nc(-c3ccc(S(C)(=O)=O)cc3)sc2-c2ccncc2)c1 | 18 | 16 | 0 | 23 | 0 | 3 | 11 | 9 | 0 | 34 | 0 | 25 | 0 | 4 | 30 | 15 | 12 | 1 | 0 | 12
15 | CCCCCc1nc2c(N)ncnc2n1CCCCC [SKF-97255] | 8 | 90.1 | 59 | 1 | 6 | 0 | 14 | 9 | 8 | 11 | 32 | 0 | 0 | 7 | 20 | 0 | 13 | 0 | 0 | 0
16 | CN(C(=O)c1ccc(-c2cc(-c3c[nH]nc3-c3ccccn3)ccn2)cc1)C1CCOCC1 [GW810083] | 0 | 31 | 20 | 0 | 0 | 0 | 0 | 0 | 0 | 0 | 6 | 20 | 0 | 16 | 0 | 53 | 0 | 0 | 8 | 0
17 | Cl.Oc1cccc(Nc2ccnc3cc(-c4ccncc4)ccc23)c1 [GW494601] | 0 | 88 | 72 | 34 | 0 | 0 | 16 | 16 | 0 | 13 | 12 | 23 | 0 | 0 | 0 | 29 | 0 | 34 | 0 | 3
18 | O=C(c1ccc(-c2cc(-c3c[nH]nc3-c3ccccn3)ccn2)cc1)N1CCOCC1 [GW812171] | 22 | 0 | 24 | 0 | 6 | 0 | 0 | 0 | 14 | 0 | 31 | 0 | 0 | 0 | 9 | 24 | 13 | 0 | 0 | 16
19 | CSc1ccc(-c2cc3ncnc(SCC(=O)O)c3s2)cc1 | 0 | 0 | 0 | 3 | 0 | 0 | 0 | 0 | 9 | 12 | 0 | 0 | 0 | 20 | 0 | 19 | 0 | 0 | 0 | 6
20 | COc1cc(Nc2nccc(N3CCC(NC(=O)c4cccc(NC(C)=O)c4)C3)n2)cc(OC)c1OC (stereo not drawn) [GSK1379754] | 0 | 32 | 49 | 44 | 23 | 0 | 11 | 0 | 58 | 0 | 3 | 22 | 26 | 0 | 1 | 0 | 10 | 9 | 0 | 0
21 | CCc1ccnc(/C=C/c2n[nH]c3cc(Sc4ccccc4C(=O)NC)ccc23)c1 | 0 | 0 | 0 | 19 | 0 | 0 | 0 | 0 | 0 | 3 | 8 | 0 | 13 | 6 | 18 | 12 | 6 | 16 | 0 | 24
